Screening data (PubChem BioAssay)
Dicer inh: inhibitors of Dicer pre-microRNA processing, primary screen, biochemical, cat-ELCCA, chemiluminescence | Endoribonuclease Dicer (Homo sapiens), Q9UPY3 | cat-ELCCA pre-miR-21 Dicer processing; active compounds read high | z-score at 25 µM | hit rate 6% among 47,000; in the data active = z-score above about 3, passing the limit was not always enough;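 also: higher signal means more uncleaved substrate so more Dicer inhibition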
Target sequence (Q9UPY3 whole entry, looked up): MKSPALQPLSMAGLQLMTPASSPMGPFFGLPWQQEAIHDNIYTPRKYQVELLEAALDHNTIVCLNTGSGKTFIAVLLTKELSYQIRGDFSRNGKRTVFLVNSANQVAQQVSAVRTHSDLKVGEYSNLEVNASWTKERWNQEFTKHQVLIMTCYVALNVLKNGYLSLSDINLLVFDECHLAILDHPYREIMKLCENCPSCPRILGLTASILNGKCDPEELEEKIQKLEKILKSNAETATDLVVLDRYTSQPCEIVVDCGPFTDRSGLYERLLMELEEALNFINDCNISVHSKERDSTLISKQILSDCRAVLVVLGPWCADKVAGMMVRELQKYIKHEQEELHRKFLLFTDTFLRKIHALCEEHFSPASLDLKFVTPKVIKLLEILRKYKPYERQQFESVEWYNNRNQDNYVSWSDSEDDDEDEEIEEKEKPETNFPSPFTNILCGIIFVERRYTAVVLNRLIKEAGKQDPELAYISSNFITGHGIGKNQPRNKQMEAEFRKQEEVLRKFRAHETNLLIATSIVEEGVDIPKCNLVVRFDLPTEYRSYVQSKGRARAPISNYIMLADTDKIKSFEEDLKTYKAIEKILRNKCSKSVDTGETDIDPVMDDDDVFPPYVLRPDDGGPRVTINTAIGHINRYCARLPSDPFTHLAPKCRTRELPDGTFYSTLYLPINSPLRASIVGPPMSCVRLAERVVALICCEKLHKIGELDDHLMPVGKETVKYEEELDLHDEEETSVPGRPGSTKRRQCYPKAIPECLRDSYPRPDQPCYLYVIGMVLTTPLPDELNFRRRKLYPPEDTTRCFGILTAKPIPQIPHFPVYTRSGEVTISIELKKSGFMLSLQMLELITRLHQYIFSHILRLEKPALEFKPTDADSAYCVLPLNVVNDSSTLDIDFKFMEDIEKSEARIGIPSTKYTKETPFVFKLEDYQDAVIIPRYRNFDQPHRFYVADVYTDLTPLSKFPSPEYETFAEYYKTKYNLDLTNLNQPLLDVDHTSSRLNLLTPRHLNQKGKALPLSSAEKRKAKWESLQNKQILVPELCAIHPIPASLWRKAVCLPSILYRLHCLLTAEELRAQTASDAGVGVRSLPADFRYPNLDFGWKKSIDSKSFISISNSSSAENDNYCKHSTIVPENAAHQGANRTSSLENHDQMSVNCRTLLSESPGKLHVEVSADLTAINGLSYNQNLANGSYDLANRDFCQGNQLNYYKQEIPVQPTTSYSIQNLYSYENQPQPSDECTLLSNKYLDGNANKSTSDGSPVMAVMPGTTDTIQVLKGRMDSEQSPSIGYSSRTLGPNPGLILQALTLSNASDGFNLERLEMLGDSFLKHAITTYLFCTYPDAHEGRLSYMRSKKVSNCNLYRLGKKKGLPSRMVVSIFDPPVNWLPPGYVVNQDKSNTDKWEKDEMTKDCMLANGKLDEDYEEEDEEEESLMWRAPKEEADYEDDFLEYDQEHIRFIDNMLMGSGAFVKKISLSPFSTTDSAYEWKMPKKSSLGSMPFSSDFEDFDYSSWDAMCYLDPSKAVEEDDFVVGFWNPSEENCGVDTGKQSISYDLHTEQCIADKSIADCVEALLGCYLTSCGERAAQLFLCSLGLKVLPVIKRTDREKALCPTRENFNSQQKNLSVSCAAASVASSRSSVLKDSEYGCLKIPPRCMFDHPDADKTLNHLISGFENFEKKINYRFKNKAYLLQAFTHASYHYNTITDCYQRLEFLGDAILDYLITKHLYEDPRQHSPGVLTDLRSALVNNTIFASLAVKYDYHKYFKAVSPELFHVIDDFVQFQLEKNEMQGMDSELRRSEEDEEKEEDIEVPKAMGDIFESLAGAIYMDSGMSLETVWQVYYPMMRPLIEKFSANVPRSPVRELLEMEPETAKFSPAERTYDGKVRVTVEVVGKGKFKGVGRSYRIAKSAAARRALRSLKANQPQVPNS
Large screens that a line does not name were inactive. This is one part of a sample in which hits are shown more often than they occur.

CN(C)/C=C/C(=O)c1cc(OCC(F)(F)F)ccc1OCC(F)(F)F	none
Cc1cc(C)c2c(N)c(-c3n[nH]c(=S)n3Cc3ccccc3)sc2n1	none
CSC(N)=Nc1cc(Cl)ccc1Cl	none
O=C(NC(=S)Nc1ccccc1Cl)c1ccc(F)cc1F	Dicer inh 10
COc1ccc(C2CC(=O)C3=C(C2)Nc2ccccc2NC3c2coc3ccc(Cl)cc3c2=O)cc1 (configuration not stated)	none
O=C(Nc1ccc2ccccc2n1)c1ccc(Cl)cc1	none
COC(=O)c1c(C)nn(C)c1-c1snnc1C	none
CCCOc1ccc(C2c3c(oc4ccccc4c3=O)C(=O)N2c2ccc(C)cn2)cc1OCC (configuration not stated)	none
O=C1CSC(=Nc2cc(Cl)c(Cl)cc2Cl)N1CCc1ccccc1	Dicer inh 3.3
O=C(c1cccc(F)c1)N1CCN(C(=O)c2cc3n(n2)C(C(F)(F)F)CC(c2ccco2)N3)CC1 (configuration not stated)	none
O=C1CC(c2ccccc2)CN1C(=O)c1ccccc1Cl (configuration not stated)	none
COc1ccc2nc(C3C(=O)c4ccccc4C3=O)ccc2c1	none
Cc1cn(C(=O)c2snnc2C)nc1-c1cccs1	none
C/C(=N\Nc1ccc(F)cc1F)c1sc(CCn2cccc(C(F)(F)F)c2=O)nc1C	none
COc1ccc(C(Nc2ccccn2)c2ccc3ccc(C)nc3c2O)cc1 (configuration not stated)	none
Cn1c(=O)c(C(=O)NCc2ccccn2)c(O)c2ccccc21	Dicer inh 10
CCCCOc1ccc(S(=O)(=O)n2cnc(C)c2)cc1	none
CCOC(=O)c1cc2c(NC(=O)c3ccc(OC)cc3)c(C(=O)OCC)sc2nc1C(F)(F)F	none
CCC(COC(C)=O)Nc1nc2c(c(=O)n(C)c(=O)n2C)n1Cc1ccccc1 (configuration not stated)	none
CC(C)CC(NC(=O)Cc1ccsc1)C(=O)NN (configuration not stated)	none
Cc1cc(N/C=C2\C(=O)c3c(sc(C)c3C)N(C)S2(=O)=O)nc(C)n1	Dicer inh 3.6
COc1ccc(C2Nc3ccccc3NC3=C2C(=O)CC(c2cccs2)C3)cc1Br (configuration not stated)	none
COc1cc(C2c3c(oc4ccc(Cl)cc4c3=O)C(=O)N2Cc2ccc3c(c2)OCO3)ccc1O (configuration not stated)	none
CCOC(=O)c1c(C)n(-c2ccc(OC)cc2)c2ccc(O)cc12	Dicer inh 4.7
O=C1C2ON(c3ccccc3)C(c3ccncc3)C2C(=O)N1c1cccc(Cl)c1 (configuration not stated)	none
CC(C)c1ccc(Nc2c(Nc3ccc(C(C)C)cc3)c(=O)c2=O)cc1	none
COc1ccc(C2CC(=O)c3cnc(NC4OC(=O)c5ccccc54)nc3C2)cc1OC (configuration not stated)	none
O=C1c2cccc3c(N4CCOCC4)ccc(c23)C(=O)N1CCO	none
CCCCOC(=O)C1=C(C)NC2=C(C(=O)CCC2)C1c1ccc(OC)c(OC)c1 (configuration not stated)	none
O=C1CC(c2cccc(Cl)c2)Cc2nc3nc(C(F)(F)F)nn3cc21 (configuration not stated)	Dicer inh 3.82
Cc1cc(=O)[nH]c(N/N=C\c2cccc3ccccc23)n1	Dicer inh 3.3
S=c1[nH]nc(Cc2ccccc2)n1-c1ccccc1	none
CC1=C(C#N)C(c2ccc(C#Cc3ccccc3)s2)C2=C(CCCC2=O)N1 (configuration not stated)	none
O=C1CSC(c2ccc(F)cc2)N1c1ccccc1 (configuration not stated)	none
Cc1cc(Nc2ccccc2Cl)c2ccccc2n1	none
Cc1cc2oc(-c3ccccc3C(=O)O)cc(=O)c2cc1C	none
COc1cc(/C=N/NC(=O)c2sc(=S)n(C)c2N)ccc1O	Dicer inh 3.83
O=C(CO/N=C/c1c(Cl)cccc1Cl)NNC(=O)c1cccc(Cl)c1	none
COc1ccccc1-c1coc2cc(OC(=O)c3ccc(Cl)cc3)ccc2c1=O	none
Cc1ccc(NC(=S)NC(C)(C)C)cc1F	Dicer inh 3.04
CCOC(=O)C(=CNc1cc(C(F)(F)F)ccc1NCCc1ccccc1)C(=O)OCC	none
CC1=C(C(=O)Nc2ccc(F)cc2)SCCO1	none
Fc1ccccc1CSc1nnc([C@@H]2CCCN2)o1	none
CCc1ccc(-n2nc3ccc(N)cc3n2)cc1	none
CC1(C)CC(=O)c2cnc(NC(=O)c3cccc4ccccc34)nc2C1	none
O=C(O)c1ccc2c(c1)C1C=CCC1C(c1ccc(Cl)cc1)N2 (configuration not stated)	none
COc1ccc(-c2cc3c(=O)oc4ccccc4c3[nH]2)cc1	Dicer inh 4
CCOC(=O)c1sc2nc(C)cc(C)c2c1N	none
Cc1c(C#N)c(Sc2cccc(C(F)(F)F)c2)nc2ccccc12	none
COc1ccc2c(c1)C(=O)N(c1ccc(C)cc1)C(=O)C2	none
O=C1c2cc3ccccc3cc2C(=O)C1c1ccccc1	Dicer inh 3.98
CS(=O)(=NS(=O)(=O)c1ccc(Cl)c(Cl)c1)c1ccccc1 (configuration not stated)	none
Cc1cccc(C)c1OCc1nc2c3cnn(Cc4ccccc4)c3ncn2n1	none
Cc1nc(-c2cccc(CSc3nnc(C(F)(F)F)n3C)c2)no1	none
CSc1nsc(SC)c1C(=O)NC(=O)Nc1cc(C)on1	none
CCCCOC(=O)C1=C(C)NC2=C(C(=O)CC(C)(C)C2)C1c1ccc(N(C)C)cc1 (configuration not stated)	none
COc1ccc(/C=C/c2sc(C)c(C)[n+]2C)cc1	none
COc1ccc(CCN2C(=O)c3cccc4c(Sc5ccccn5)ccc(c34)C2=O)cc1OC	none
CC1=CCC2C(=O)N(c3ccc(Br)c(C)c3)C(=O)C2C1 (configuration not stated)	none
c1ccc2sc(NC3=NCN(Cc4ccc5c(c4)OCO5)CN3)nc2c1	none
O=C1CC(c2cccc(Cl)c2)Cc2nc(N3CCc4ccccc43)ncc21 (configuration not stated)	none
Cc1ccc(NC(=O)/C=C/C(=O)Nc2ccc(C)c(Cl)c2)cc1Cl	none
CCCc1c(C(=O)OCC)c2cc(NS(C)(=O)=O)ccc2n1S(C)(=O)=O	none
CC(=O)/C(=C\N=S(C)(=O)c1ccccc1)S(=O)(=O)c1ccc(Cl)cc1 (configuration not stated)	none
Cc1cc(C)c2c(c1)-c1cc(C)nn1C(c1cccs1)N2 (configuration not stated)	none
CC(C)CNS(=O)(=O)c1cccc2c(N)cccc12	none
Cc1c(S(=O)(=O)NCc2ccc(S(N)(=O)=O)cc2)sc2ccc(Cl)cc12	none
COc1ccc(Cc2nnc(SCc3ccccc3Cl)o2)cc1	none
CN(Cc1ccccc1)C(=O)c1cc2n(n1)C(C(F)(F)F)CC(c1ccccc1)N2 (configuration not stated)	Dicer inh 3.02
COc1ccc(C2CC(=O)C3=C(C2)NC(C)=C(C(=O)OC2CCCC2)C3c2ccc(OC)cc2)cc1 (configuration not stated)	none
CCOC(=O)c1c(NC(=O)CN(CC)CC)sc2c1CCCC2	none
O=C1C2C(c3ccc(F)cc3)OC3(C(=O)c4ccccc4C3=O)C2C(=O)N1C1CCCCC1 (configuration not stated)	none
Cc1ccc(C(=O)Nc2cnc3sc(C)nn3c2=O)cc1	Dicer inh 4.8
CCOC(=O)C(NC(=O)Nc1ccccc1)(Nc1cccc(C)c1)C(F)(F)F (configuration not stated)	none
O=c1[nH]c2ccccc2n1Cc1ccc(Cl)cc1	none
COC(=O)c1scc(S(=O)(=O)Cc2cccs2)c1N/N=C(\C#N)S(=O)(=O)c1ccc(Cl)cc1	Dicer inh 5.6
O=C(Nc1ccccc1)N1CCCc2ccccc21	Dicer inh 3.2
O=C(Nc1nc2c(ccc3ccccc32)s1)c1ccco1	Dicer inh 5.7
CC(C)(C)NC(=S)Nc1c(Cl)cc(Cl)cc1Cl	none
COc1ccc(CNCC2(O)CCOC(C)(C)C2)cc1 (configuration not stated)	Dicer inh 3.6
CC1=C(C(=O)OCC(C)C)C(c2cccc(F)c2)C2=C(CC(c3ccccc3)CC2=O)N1 (configuration not stated)	none
Cc1ccc(CNS(=O)(=O)c2ccccc2)n1C	none
O=C(COc1ccc(Cl)cc1)N(Cc1cccs1)C1CCS(=O)(=O)C1 (configuration not stated)	none
CCCCOc1ccc(C2c3c(oc4ccccc4c3=O)C(=O)N2c2nncs2)cc1OCC (configuration not stated)	none
O=C(O)c1cc(-c2cccnc2)nc2ccccc12	none
O=C(CSc1nnc2sc3ccccc3n12)Nc1nc2c(s1)CCCC2	none
